Screening results (PubChem)
A3G deaminase = APOBEC3G (human) deaminase inhibition; recombinant A3G, ssDNA deamination FAM/TAMRA fluorescence; inhibition, % at 20 µM; 330,000 compounds, 0.28% hits;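 active = inhibition of at least 40% at 20 µM, with no more than 30% in the related APOBEC3A deaminase screen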
A3A deaminase = blocks human APOBEC3A ssDNA deamination; P31941; AID 493011; 330,000 compounds, 0.41% hits; inhibition, % at 20 µM; recombinant A3A, FAM/TAMRA ssDNA deamination fluorescence;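 active = at least 40% inhibition at 20 µM here, with at most 30% in a related deaminase screen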
HDAC3 inh = blocks human histone deacetylase 3; O15379; recombinant HDAC3, fluorogenic peptide/trypsin coupled, fluorescence; inhibition, % at 8.3 µM; 320,000 compounds, 0.15% hits; AID 2718; in the data active = inhibition above about 26%, passing the limit was not always enough
Target sequence (O15379 whole entry, looked up): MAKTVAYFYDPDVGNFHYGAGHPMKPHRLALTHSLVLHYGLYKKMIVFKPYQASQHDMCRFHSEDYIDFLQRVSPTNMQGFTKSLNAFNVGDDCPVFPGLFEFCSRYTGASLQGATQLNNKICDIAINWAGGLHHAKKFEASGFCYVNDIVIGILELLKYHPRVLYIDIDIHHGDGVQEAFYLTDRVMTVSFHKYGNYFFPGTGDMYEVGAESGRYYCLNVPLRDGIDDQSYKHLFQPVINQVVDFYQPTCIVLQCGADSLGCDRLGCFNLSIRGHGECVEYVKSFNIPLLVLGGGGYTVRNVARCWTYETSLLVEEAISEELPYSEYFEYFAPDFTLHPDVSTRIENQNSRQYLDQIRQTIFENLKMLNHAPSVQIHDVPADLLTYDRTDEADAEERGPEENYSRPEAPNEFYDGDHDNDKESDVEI
LANA-H2A inh = blocks KSHV LANA binding to histone H2A/H2B. Q9QR71. cell-free LANA-H2A/H2B peptide, fluorescence polarization. 320,000 compounds, 0.6% hits. inhibition, % (concentration not given with the values). AID 2629; in the data active = inhibition mostly above about 10%, no sharp cut-off; inactive = mostly below about 6.7%
APOBEC3A confirm = confirmation of human APOBEC3A DNA deaminase inhibitors; shares compounds with A3A deaminase; recombinant A3A, ssDNA deaminase UDG fluorescence assay; inhibition, % at 20 µM; 1,400 compounds, 63% hits; AID 493151;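 active = inhibition reaching a set limit, 80% of the first screen's cutoff, at 20 µM in any replicate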
UDG A3A counter = inhibits UDG, flagging false APOBEC3A inhibitors. shares compounds with A3A deaminase. UDG counterscreen, FAM/TAMRA uracil oligo fluorescence. inhibition, % at 20 µM. 1,000 tested, under 10 active; call rule not given here
Each line names hits and unclear results; the compound was inactive in the other large screens (follow-up assays come after a bar, where shown). Most compounds without a hit are left out; they make up all but 1.4% or so of the library.

CCN(C(=O)Cn1c(=O)oc2ccccc21)c1cccc(C)c1	A3A deaminase 100 | APOBEC3A confirm inactive
CCc1noc(C)c1C(=O)N1CCN(S(=O)(=O)c2ccc(C(C)=O)cc2)CC1	A3A deaminase 40 (no result: HDAC3 inh, LANA-H2A inh) | APOBEC3A confirm inactive
N=C1/C(=C/c2ccco2)C(=O)N=C2SC(CC(=O)N3CCCC3)=NN12	A3A deaminase 51 | APOBEC3A confirm 42 | UDG A3A counter inactive
O=C(O)c1ccc(Cl)cc1NC(=O)C1CCCO1 (stereo not given)	none
COc1ccc(CN(C)C(=O)CCCNC(=O)c2ccc(Cl)cc2)cc1	A3A deaminase 46 | APOBEC3A confirm inactive
Cc1ccc(S(=O)(=O)N2[C@@H](c3ccc(Br)cc3)C(C(=O)O)=C[C@H]2C(C)(C)C)cc1	none
COC(=O)[C@@]12CCCCN1[C@H](c1ccc(-c3ccc(C(C)=O)cc3)c(OC)c1)[C@@H]1C(=O)N(C)C(=O)[C@@H]12	none
CC(C)(C)OC(=O)C[C@@H]1C/C=C\C[C@@H](CC(=O)N[C@@H](CO)Cc2ccccc2)C(=O)N2CCC[C@@H]2COC1=O	none
CC1CCC(C(C)C)C(OCC(O)C[N+]2(C)CCCCC2)C1 (stereo not given)	A3A deaminase 78 | APOBEC3A confirm 74 | UDG A3A counter inactive
COC(=O)C1=C(C)N(Cc2ccccc2)C(=NCc2cc(OC)c(OC)c(OC)c2)N[C@H]1c1ccc(Br)cc1	A3A deaminase 46 | APOBEC3A confirm 60 | UDG A3A counter inactive
CCOc1ccc(-c2nc(N)ncc2Oc2ccccc2Br)c(O)c1	none
O=C(COc1ccc(F)cc1Br)N1CCN(c2ncccn2)CC1	none
O=C(c1ccc(N2CCCC2=O)cc1)N1CCN(c2cccc(C(F)(F)F)c2)CC1	none (no result: HDAC3 inh, LANA-H2A inh)
CN(c1ccc(F)cc1)S(=O)(=O)c1ccc(Cl)c(C(=O)NCC(c2ccco2)N2CCCCC2)c1 (stereo not given)	none (no result: HDAC3 inh, LANA-H2A inh)
COc1cc(Nc2cccc[n+]2C)cc(OC)c1OC	A3A deaminase 69 | APOBEC3A confirm 62 | UDG A3A counter inactive
O=C(NCc1ccc2c(c1)OCO2)c1cc2ncc(Br)cn2n1	A3A deaminase 93 | APOBEC3A confirm 83 | UDG A3A counter inactive
Cc1ccc(C)c(SCC(=O)OCC(=O)c2ccco2)c1	A3A deaminase 54 | APOBEC3A confirm 51 | UDG A3A counter inactive
COc1ccc(CC(=O)N2CCc3ccccc3C2)cc1	none
COc1ccc(NC(=O)CNC(=O)Cn2cnc3sc4c(c3c2=O)CCCC4)cc1OC	none
C[N+]1(CCn2ccc3ccccc32)CCCCC1	A3A deaminase 63 | APOBEC3A confirm 68 | UDG A3A counter inactive
COc1ccc(-n2nc(C(=O)NCC(=O)Nc3cccc(Cl)c3)c3ccccc3c2=O)cc1OC	none
O=C(N/N=C/c1ccncc1)c1cccs1	none
Cc1ccc(CCCOC(=O)CN2CCCCC2)cc1	none
CCOC(=O)CC(NS(=O)(=O)c1ccc2[nH]cc(C(=O)O)c(=O)c2c1)c1ccc(OCC)c(OC)c1 (stereo not given)	A3A deaminase 47 | APOBEC3A confirm 33
Cc1cc(C)cc(N=C2NC(=O)/C(=C/c3cccs3)S2)c1	A3A deaminase 42 | APOBEC3A confirm inactive
CCOc1cc(C2C3=C(CC(C)(C)CC3=O)N(CCOC)C3=C2C(=O)CC(C)(C)C3)ccc1OC	A3A deaminase 49 | APOBEC3A confirm inactive
C=CCn1c(SCc2nc3ccccc3nc2C)nnc1-c1ccoc1C	A3A deaminase 45 | APOBEC3A confirm inactive | UDG A3A counter inactive
CCn1c(SCC(=O)O)nc2sc3c(c2c1=O)CCC3	A3A deaminase 54 | APOBEC3A confirm 48 | UDG A3A counter inactive
CCn1c(C)[n+](CC)c2ccc(S(=O)(=O)NC)cc21	A3A deaminase 76 | APOBEC3A confirm 49 | UDG A3A counter inactive
CCc1cc(-c2[nH]ncc2-c2ccc(OC)cc2)c(O)cc1O	none
CC(C)C[C@H](N)c1nnc(S(=O)(=O)Cc2cccc(F)c2)o1	none
Cc1nn(C(=O)CCCC(=O)NCc2ccccc2)c2ccccc12	none
Cc1ccc(C(=O)Nc2cc(Cl)ccc2-n2cncn2)o1	A3A deaminase 41 (no result: HDAC3 inh, LANA-H2A inh) | APOBEC3A confirm 48 | UDG A3A counter inactive
O=C(Cc1ccc(F)cc1)Nc1ccc(Cl)cn1	none
O=C(COc1ccc(Cl)cc1)OCC(=O)N1CCCC1	A3A deaminase 55 | APOBEC3A confirm inactive | UDG A3A counter inactive
CC1=C(C(N)=O)C(c2ccccc2F)n2nc(CCCO)nc2N1 (stereo not given)	none
COc1ccccc1N1CCN(C2CC(=O)N(c3ccccc3)C2=O)CC1 (stereo not given)	none
O=C(COC(=O)/C=C/c1ccco1)NCc1ccccc1Cl	none
